MCF10A rerep: DNA re-replication induction in MCF 10a cells; MCF 10A DNA re-replication, Hoechst nuclear intensity, 48 h; Potency, µM (series often up to 46.1 µM), without a hit: at the highest dose activity, positive = re-replication, actives largely listed as activators; 350,000 tested, 2.9% active; AID 624296; further: % of control where 0% means no effect; nearly all actives have a fitted effect of over 50% in size
KB-V1 MDR tox: KB-V1 MDR subline cytotoxicity; KB-V1 MDR cells viability, CellTiter-Glo, 72 h; Potency, µM (top dose mostly 46.1 µM), hits mostly cytotoxic; 400,000 tested, 3.4% active; further: on the % scale 0 is the no-effect control and ±100 the full control effect; nearly all actives have a fitted effect of over 60% in size
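KB-V1 cells (P-gp-expressing MDR subline of KB-3-1) in phenol-red-free DMEM with 10% FBS were exposed to library compounds over a concentration series for 72 h at 37 degrees C. Viability read by CellTiter-Glo luminescence; concentration-effect curves fitted after normalization.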
KB-3-1 cytotox: KB-3-1 parental cell cytotoxicity; KB-3-1 viability, CellTiter-Glo ATP luminescence, 72 h; Potency, µM (highest dose often 46.1 µM), hits mostly cytotoxic; 400,000 tested, 1.4% active; further: on the % scale 0 is the no-effect control and ±100 the full control effect; nearly all actives have a fitted effect of over 60% in size
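Luminescent ATP read-out (CellTiter-Glo) measures survival of drug-naive KB-3-1 cells after 72 h compound exposure at 37 °C. Titration series was screened from lowest to highest concentration, with DMSO vehicle plates as background controls.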
ELG1 repair inh: ELG1-dependent DNA repair inhibition. AID 504467. Potency, µM (highest dose often 46.1 µM), without a hit: at the highest dose activity change, negative = inhibition, actives largely listed as inhibitors. HEK293T ELG1-luciferase reporter, luminescence, 16 h; DNA damage induced by 5-fluorouridine. 330,000 tested, 2.3% active; further: on the % scale 0 is the no-effect control and ±100 the full control effect; nearly all actives have a fitted effect of over 55% in size
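Step one: seed 2,000 cells per well. Step two: pin-transfer compound or DMSO alongside 5-fluorouridine. Step three: incubate 16 hr, 37 °C, 5% CO2. Step four: add ONE-Glo, wait 30 min, read luminescence.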
SW480 rerep: DNA re-replication induction in SW480 cells; SW480 DNA re-replication, Hoechst DNA content imaging, 48 h; Potency, µM (highest dose often 46.1 µM), for inactives: at the top dose re-replication activation, most hits filed as activators; 340,000 tested, 1.8% active; AID 624297; further: % of control where 0% means no effect; nearly all actives have a fitted effect of over 55% in size
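SW480 cells exposed to compounds for 48 hr at 37 C, 5% CO2, then Hoechst-stained 40 min. Nuclear DNA content imaged by fluorescence scanning (405 nm excitation, 500-530 nm emission); re-replication scored as increased high-intensity nuclei.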
* marks the source's active call; other numbers are inactive results; i = inactive; ? = inconclusive; nt = not tested or not shown; [ ] = dose if it differs, or a comment. This is a sample that favours compounds with a hit; in the whole collection about 8.2% have one here. The call rests on the fitted dose curve; in most records, active means well fitted curve in the direction sought with a large enough effect; inconclusive means small, poorly fitted or top-dose-only effect, or another doubt; inactive means no such curve, though single readings can be large; an effect the other way counts as inactive or inconclusive. Potency means the concentration at half of the fitted maximal effect.

SMILES	MCF10A rerep	KB-V1 MDR tox	KB-3-1 cytotox	ELG1 repair inh	SW480 rerep
O=c1[nH]c(-c2ccco2)nc2sc3c(c12)CCCC3	-6.4%	18.4µM*	i	?	0.5%
COc1ccc(OC)c(C2CC(=O)Nc3c2c(=O)[nH]c2nc4ccccc4n32)c1 (centres undefined)	nt	i	i	nt	nt
Cc1ccc(-n2nc3c(N4CCC(C(=O)NCc5cccc(F)c5)CC4)nnc(C)c3c2C)cc1	3.9%	i	i	16.4µM*	-2.6%
O=Cc1ccc2[nH]ccc2c1	nt	i	i	nt	nt
O=C1N(Cc2ccccc2F)c2ccccc2C12OCCCO2	-1.8%	i	i	12.8%	1.2%
CCCCNC(=O)C1c2ccccc2OCC(=O)N1Cc1ccccn1 (centres undefined)	nt	i	i	nt	nt
C=CCOc1ccc(C(=O)Nc2ccccc2C(=O)NCc2cccnc2)cc1	?	3.66µM*	5.17µM*	-25.3%	?
CCOC(=O)c1sc(N)c(C(=O)OC)c1C	0.2%	i	i	?	-2.2%
C[C@@H]1CCC2[C@@H](C)[C@@H](O)O[C@@H]3O[C@@]4(C)CC[C@@H]1[C@@]23OO4 (some centres undefined)	25.6%	nt	nt	nt	?
CCOc1ccc(CNC(=O)CCn2c(=O)oc3ccccc32)cc1	7.3%	23.1µM*	i	0.5%	4.2%
O=C(Cc1ccccn1)c1ccc(Cl)cc1	27.0%	i	i	?	-2.3%
CCn1c(=O)c2cc(C(=O)NCCc3ccc(OC)c(OC)c3)sc2c2ccccc21	nt	?	i	nt	nt
CC1CCN(c2ncnc3c2cnn3Cc2ccc(Cl)cc2)CC1	22.7%	?	i	?	3.4%
CCOc1cc(-c2nccc3cc(OC)c(OC)cc23)cc(OCC)c1OCC	13.6%	i	i	14.6µM*	-3.4%
CCCCn1c2ccc(F)cc2c2nnc(NN)nc21	0.651µM*	i	i	?	?
COc1cc(/C=C2\SC(=S)N(CCC(=O)Nc3cccc(O)c3)C2=O)cc(OC)c1OC	?	i	i	?	-2.6%
N#CCSc1nc(Nc2ccc3c(c2)OCO3)c2ccccc2n1	?	14.6µM*	i	?	1.1%
C[n+]1c(/C=C/c2ccnc3ccccc23)cc(/C=C/c2ccnc3ccccc23)c2ccccc21	nt	i	i	nt	nt
O=C(Nc1ccc(Oc2ccc(Br)cc2)cc1)C1=CC=CN2CCS(=O)(=O)N=C12	?	i	i	16.1%	?
COc1ccc(CN2CCN(C(=O)c3ccccc3C(=O)c3ccccc3)CC2)cc1F	nt	?	i	nt	nt
CON(C)c1nc(OCCNC(=O)OCc2ccc(Cl)cc2C)nc(N(C)C)n1	7.1%	1.64µM*	i	?	-1.4%
COc1ccc(-n2c(=O)[nH]c3cc(C(=O)NCCc4ccccc4)ccc3c2=O)cc1OC	0.9%	i	i	20.6µM*	?
O=C(Nc1cccn(Cc2ccc(F)cc2)c1=O)NC1CCCCC1	19.8%	i	i	-18.6%	-1.1%
NC(=O)C1CCN(c2oc(-c3cccs3)nc2S(=O)(=O)c2ccc(Br)cc2)CC1	-19.5%	i	i	-5.1%	-9.6%
O=C1CC(c2cccc([N+](=O)[O-])c2)c2cc3c(cc2N1)CCC3 (centres undefined)	?	?	?	16.4µM*	?
SMILES	MCF10A rerep	KB-V1 MDR tox	KB-3-1 cytotox	ELG1 repair inh	SW480 rerep
Cc1cccc(N2CCN(C(=O)N3CCCCC3)CC2)c1C	?	?	i	0.3%	-1.7%
CCOc1ccc2c(c1)nc(SCC(=O)c1ccc(Br)s1)n2C	75.7%	18.4µM*	?	6.1%	?
COc1ccc(C(=O)N[C@H](C(=O)OCCCOC(=O)[C@@H](NC(=O)c2ccc(OC)cc2)C(C)C)C(C)C)cc1	9.9%	i	i	nt	-12.0%
COc1ccc(CN2C[C@H]3CCCN3c3cc(Br)ccc3S2(=O)=O)cc1	1.16µM*	?	1.84µM*	?	1.64µM*
CCOc1cc(N2CCOCC2)c(OCC)cc1NC(=O)COC(=O)c1ccccc1C	10.6%	i	i	?	-8.6%
COc1cc2ccnc(Cc3cccc(OC)c3OC)c2cc1OC	?	2.06µM*	7.31µM*	-17.8%	4.2%
CCCCCCCCn1ccc(=N)cc1	-0.3%	i	5.8µM*	0.731µM*	-2.3%
COc1ccc(S(=O)(=O)N2CCOCC2)cc1NC(=O)c1cc2c(s1)CCCC2	-3.5%	i	i	16.4µM*	-3.7%
Cc1ccc(S(=O)(=O)Nc2ccc3nc(C)sc3c2)cc1	-3.3%	?	i	-2.7%	-1.7%
O=C(CCNS(=O)(=O)c1cccc2nonc12)N1CCN(c2cccc(Cl)c2)CC1	-2.6%	10.3µM*	i	?	?
N#Cc1nc(-c2ccc(F)cc2)oc1NCc1cccc2c1OCO2	-1.3%	i	i	14.7%	-15.9%
CC1CCCCC12NC(=O)N(CC(=O)OCC(=O)N(C)C1CCCCC1)C2=O (centres undefined)	1.0%	i	i	3.7%	-8.1%
COc1ccc(CCNC(=O)C(=O)NCc2ccc(C)cc2)cc1OC	1.6%	20.6µM*	i	8.7%	-2.3%
Cn1cc(CN2CCCC(C(=O)Nc3cccc(-n4cccn4)c3)C2)cn1 (centres undefined)	0.2%	?	i	0.2%	-18.1%
COc1cccc(C(=O)NCCNC(=O)c2ccc(C)nc2)c1	-15.0%	i	i	-3.7%	-18.0%
CCn1cc(C(=O)N2CCN(c3cccc(C)c3)C(C)C2)c(=O)c2cc(S(=O)(=O)N3CCOCC3)ccc21 (centres undefined)	nt	i	i	nt	nt
CC1(C(=O)Nc2ccc3c(c2)OCO3)Cc2c(-c3ccc4c(c3)OCO4)ccnc2O1 (centres undefined)	nt	?	5.17µM*	nt	nt
O=C(N/N=C/c1cc(Br)cc(Br)c1O)c1ccncc1	?	i	i	?	1.03µM*
CC(=O)c1ccc(NC(=O)c2cccc(NC(=O)N3CCSc4ncccc43)c2)cc1	nt	i	i	nt	nt
COCCN1C[C@@H](CO)O[C@@H](n2cnc3c(NCc4ccc(F)cc4)ncnc32)C1	nt	i	i	nt	nt
CCCCN(CCCC)C(=O)CSc1nnc2n(C)c(=O)c3c4c(sc3n12)CCCC4	-10.2%	23.1µM*	?	10.3%	1.0%
Cc1[nH]c2ccccc2c1/C=C/c1nc2ccccc2c(=O)[nH]1	23.1µM*	?	?	?	16.4µM*
c1c2c(cc3sc(N4CCCCC4)nc13)OCO2	8.7%	?	9.2µM*	?	-2.3%
Cc1cc[n+](C2=C([O-])c3ccccc3C(=O)/C2=N\S(=O)(=O)c2cccs2)cc1C	20.6µM*	i	i	23.1µM*	?

From PubChem BioAssay
